# Results: the supplement of paper PMC11417369
# In all, about 25,000 sequences were measured (“ln(normalized median fluorescence intensity)”: median about 6.7, highest 2% from about 10 on). The list comes from a sample in which the highest values are over-represented; it also holds similar and randomly drawn sequences.
# Tested on: PfHDP1 homeodomain (GST-tagged)
# Test: gcPBM binding intensity (ln(normalized median fluorescence intensity)); higher = stronger DNA binding
# Method in brief: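 Binding intensity values are the highest Masliner-normalised natural-log median intensity among replicate spots of either probe orientation. The binding step lasted 1 h in 1× PBS with 1% milk, 0.2 mg/ml BSA, 0.5% salmon testes DNA and 0.03% Triton X-100, using GST-tagged P. falciparum DNA-binding domains expressed in E. coli on an Agilent 4 × 180k array of primer-extended double-stranded 36-bp intergenic genomic probes plus negative controls. Alexa488 anti-GST antibody and a 488 nm scan detected bound protein.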
row,Sequence,gcPBM binding intensity (ln)
1,TATTATAATATTTATACACACATAATTTTGATAAAT [CACACA_site583],6.45
2,AATATTTATGGGTGCACACAAACATACATATATATA [CACACA_site3395],10
3,TATAATAATAATAATAGTACGTATTATTAAAAAACT [XGTACX_site10],6.58
4,TTATAATATTAATGTGCACACAATTAAAATATTATA [CACACA_site2046],10.7
5,AAGTTTATTATATATAAATTATTATATATATATATA [CACACA_negctrl_site189],9.02
6,CCTATAAAACCATATACACACATATAAATAAAAAAA [CACACA_site7809],6.58
7,GTATGTGTATGTGTATGTACATATGTATGTATAAAA [XGTACX_site8191],8.13
8,ATATATATATATAATGCACACATTATAAATTATGTA [CACACA_site5802],10.6
9,ATTGGGTACAAATACACACACATATAAATATTAATA [CACACA_site7173],6.68
10,ATATATATATTAAAGGTGCACAAATAAATATATACA [GTGCAC_site9532],9.88
11,CCATAAAAAGGATACACACACACACCGACATATATA [CACACA_site4653],6.89
12,TAATAAAAAAAGTGCACACACATAATATATATATAT [CACACA_site3340],9.23
13,TAGTATTATTATTATGCACACAAAAATATTTATACA [CACACA_site9219],10.4
14,TAATATATTATAAACACATGCACATTAATAATAACT [TGCATGCA_site708],8.38
15,GTATTATTATTATGCACACAAAAATATTTATACATA [CACACA_site3656],10.9
16,ACTAAACTTATATGTACACACATATAACATTAATTT [CACACA_site2258],6.67
17,AAAAATATTAAAAGGCGTACAATACCTGTATGCAAC [XGTACX_site6069],6.12
18,TTATGTTATATATACACACACAAAAGAAAAAAAAAA [CACACA_site2987],6.48
19,AATGTGTTCATATATGCACACGCATATATATTATTG [CACACA_site9274],9.95
20,TCATACATTTTCCTTGCACACATTTATAATTAATGG [CACACA_site4511],8.55
21,TGTATAAATATATGCACACATATATATATTTATATA [CACACA_site3473],10
22,AAAAGTACAATATATATGTATGTGTATAGAATGGTT [TGCATGCA_negctrl_site76],7.28
23,GTATGGCGTATCATATGTACTAAAAAAAAATAAAAA [XGTACX_site5101],6.49
24,ATAAAAAAAAATATTTGTACACATATTTATATATTA [XGTACX_site8147],6.56
25,TACCCATGCATTTTTGCACACACATATATATATAAA [CACACA_site1429],10.7

row,Sequence,gcPBM binding intensity (ln)
1,TTACATATTTTCATTTGTACATATTCATTTTTTTTC [XGTACX_site6988],6.47
2,ATTAAATGCACATATACACACACCCAATTTTAAGTT [CACACA_site3049],11.3
3,TTCTGTATACGGTGTGCACACAATTAAAAAAAAAAA [CACACA_site1416],10.8
4,ATGTATGCAAAAATGGTGCATATTAAATGTATAACA [GTGCAC_site9722],10.5
5,CGTAATAAAAACAAATGTACATGACCTGGACAGGTT [XGTACX_site6560],6.4
6,AAAAAAATGAAACACACACACACATATATATATATA [CACACA_site1043],9.32
7,TATAATCTAACATAATGTACATGTATATGCACTTTA [XGTACX_site369],8.43
8,TTTTTTATTTTGTGCACACACATAAAAATATATATA [CACACA_site761],11.4
9,TAATTATTCTATTAAGTGCATATATTTTTAAAAAGA,9.39
10,TAAAATAATTTATGCATACACACATATATATATATA [CACACA_site4021],9.28
11,AAATTCCACCAACACACACACATATAAATAAATAAA [CACACA_site1233],6.84
12,CAACATTAATATAAAGCACACATATATATAATATAT [CACACA_site8064],6.39
13,AAAAATAAAGGGTGTGCACACAAAAATATATATATA [CACACA_site1727],10.7
14,TGTATAAAAGTTTATACACACATTTGATATATTTCA [CACACA_site6606],6.58
15,TTACATAATATATGTACACACGCAAATACTTAGAAT [CACACA_site320],6.63
16,ATATTCTTCTAAAGGCGTACATCTACATTTATGAAA [XGTACX_site2145],6.28
17,ACATATTAAATATGAGTGCAATATATATATATATAA,9.25
18,TATGTTCCTTTTTGTTGTACTGAAAAATTATGTTCA [XGTACX_site3981],6.61
19,CAAAAAAACAAACACACACACACACCCATATATATA [CACACA_site3653],6.85
20,ATGTAAAACATAAAATGTACATATTATACAAACTAT [XGTACX_site5797],6.87
21,ACTATATATATAAGTGCATGTTCATTATACCTAAAG [TGCATGCA_site696],7.49
22,ATAGAAGGCAACTTGGTGCACAAAAAAAAAAATAAT,10.5
23,TTTTTTTATCAATGTTGTACTTTTTTTTTTTTCCAT [XGTACX_site8864],6.18
24,GCTTATAAGATATGCACACACAACACTTACAAAAAA [CACACA_site817],9.27
25,GTAATTTTTTTCTATACACACATATCTATAATATAT [CACACA_site7284],6.94
